# HT1080-NT tox: qHTS for induction of synthetic lethality in tumor cells producing 2HG: qHTS for the HT-1080-NT fibrosarcoma cell line. HT-1080-NT fibrosarcoma viability, CellTiter-Glo ATP luminescence, 48 h. Potency, µM (top dose mostly 46.1 µM), for inactives: at the highest dose activity, negative = less viability, usual class: cytotoxic. actives 1.6% (n = 360,000);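 note: NT is the 2HG producing partner of a matched IDH1 knockdown line; potency is the fitted concentration of half-maximal effect; 0% = DMSO-treated cells and -100% = media-only wells without cells; nearly all actives have a fitted effect of over 55% in size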
#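 Luminescent CellTiter-Glo readout after 48 hours of compound exposure at 37 degrees C defined viability of HT-1080-NT cells. Activity was normalized to DMSO wells and cell-free media wells; concentration-response curves were fitted and assigned curve classes.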
# DT40 TDP1 no CPT: qHTS for Inhibitors of human tyrosyl-DNA phosphodiesterase 1 (TDP1): qHTS in cells in absence of CPT | DT40 Tdp1-/- hTDP1 cells, no CPT, ATP luminescence, 48 h | Potency, µM (titrated, usually from 46.2 µM), for the others: at the top dose activity change, negative = growth inhibition, most hits filed as inhibitors | actives 15% (n = 420,000) | AID 686978, 2013; note: potency is the fitted concentration of half-maximal effect; nearly all actives have a fitted effect of over 55% in size
#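 Luminescent ATP content (CellTiter-Glo) served as the growth readout. Knockout chicken DT40 cells expressing human TDP1 were exposed to compounds without camptothecin for a minimum 48 hr at 37 °C.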
# ELG1 DNA repair: qHTS screen for small molecules that inhibit ELG1-dependent DNA repair in human embryonic kidney (HEK293T) cells expressing luciferase-tagged ELG1; HEK293T ELG1-luciferase reporter, luminescence, 16 h; DNA damage induced by 5-fluorouridine; AID 504467, 2011; actives 2.3% (n = 330,000); Potency, µM (doses to about 46.1 µM), without a hit: top-dose activity change, negative = inhibition, hits mostly inhibitors; note: potency is the fitted concentration of half-maximal effect; nearly all actives have a fitted effect of over 55% in size
#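 Quantitative HTS, concentration-response format. 2,000 cells/well co-treated with 5-fluorouridine and compound, 16 hr in 5% CO2 at 37 °C; ONE-Glo luminescence read after 30 min.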
# HT1080 IDH1KD tx: qHTS for induction of synthetic lethality in tumor cells producing 2HG: qHTS for the HT-1080-IDH1KD cell line; HT-1080 IDH1 knockdown viability, ATP luminescence, 48 h; Potency, µM (doses to about 46.1 µM), for the others: at the highest dose activity, negative = toxicity, actives largely listed as cytotoxic; actives 2% (n = 360,000); AID 686971, 2013;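 note: potency is the fitted concentration of half-maximal effect; 0% = DMSO wells and -100% = cell-free medium wells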
#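 Knockdown cells (IDH1KD HT-1080) received compounds 2 h after plating at 750 cells/well and were kept 48 h at 37 °C in 5% FBS RPMI. A CellTiter-Glo luminescence read gave % activity for curve fitting.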
# IL1B secr inh: qHTS for Inhibitors of Inflammasome Signaling: IL-1-beta AlphaLISA Primary Screen; activity change, % at 57.5 µM; actives 4.7% (n = 360,000); THP-1 LPS/ATP IL-1B secretion, AlphaLISA, 16 h; active compounds read low; AID 743279, 2014; in the data active = activity change below about -50%; inconclusive = mostly about -30% to -49%
#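 THP-1 cells pretreated 1 hr with compounds (up to 57.5 uM final), then stimulated with LPS (250 ng/mL final) plus ATP (1.25 mM final); secreted IL-1B measured by AlphaLISA after 16 hr, decreased signal indicating inhibition.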
# TDP1 cell CPT: qHTS for Inhibitors of human tyrosyl-DNA phosphodiesterase 1 (TDP1): qHTS in cells in presence of CPT. AID 686979, 2013. actives 12% (n = 420,000). chicken DT40 Tdp1-/-;hTDP1 cells + 20 nM CPT, ATP luminescence, 48 h. Potency, µM (titrated, usually from 46.2 µM), for the others: at the top dose activity change, negative = growth inhibition, usual class: inhibitors; note: potency is the fitted concentration of half-maximal effect; nearly all actives have a fitted effect of over 55% in size
#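 Chicken DT40 Tdp1-/- cells complemented with human TDP1, 400 cells/well, exposed to compounds plus 20 nM camptothecin for at least 48 h at 37 C; viability read as ATP content by CellTiter-Glo luminescence.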
# An asterisk follows results filed as active; ? = inconclusive; nt = no result shown. Rows were chosen to be rich in hits. Some 19% of all compounds tested hit in one or more screens of this group. Unless noted, calls come from the whole dose curve; as a rule, active = well fitted curve in the direction sought with a large enough effect; inconclusive = small, poorly fitted or top-dose-only effect, or another doubt; inactive = no such curve, though single readings can be large; an effect the other way counts as inactive or inconclusive. Unless noted, % is set by controls: 0 for no effect and ±100 for the full control effect.
SMILES,HT1080-NT tox,DT40 TDP1 no CPT,ELG1 DNA repair,HT1080 IDH1KD tx,IL1B secr inh,TDP1 cell CPT
Fc1ccc(-n2cc(-c3ccccc3)c3c(NC4CCCCC4)ncnc32)cc1,nt,23µM*,nt,nt,nt,21µM*
Cc1cc(C)n(C(C)CC(=O)Nc2cccc(C(F)(F)F)c2)n1 (configuration not stated),nt,?,nt,nt,nt,-26%
CCOc1ccc(C(=O)NCc2nnnn2-c2ccc(C)c(C)c2)cc1OCC,nt,-23%,nt,nt,nt,-24%
COCCNC(=O)C1(C)CCCN(Cc2cc(C(F)(F)F)ccc2Cl)C1 (configuration not stated),-1%,?,nt,-4%,15,?
CCc1c(-c2ccccc2)ncn1Cc1cccc(-c2ccccc2)c1,?,8.2µM*,nt,?,-22,8.2µM*
O=S(=O)(c1cccc(Cl)c1)N1CCN(c2nc(-c3cccs3)nc3ccccc23)CC1,?,?,nt,2%,nt,?
O=C(COc1ccc(F)cc1Cl)Nc1cc(S(=O)(=O)N2CCOCC2)ccc1N1CCCCC1,-4%,?,-11%,-20%,-51*,?
CCc1ccc(-n2c(=O)c3sc4ccccc4c3n(Cc3cccc(F)c3)c2=O)cc1,nt,?,nt,nt,nt,-30%
O=C(c1n[nH]c2ccccc12)N1CCCCC1,1%,-5%,7%,4%,6,0%
O=[N+]([O-])c1ccc(N=NN(CCO)CCO)cc1,1%,-8%,20%,-1%,6,-14%
CCCCC(=O)Oc1ccc2oc(-c3ccc(OC)cc3)cc(=O)c2c1,nt,0%,nt,nt,nt,-3%
CN(C)CCn1c2c(c(SCC(=O)Nc3ccc(F)cc3F)nc1=O)CCC2,nt,-10%,nt,nt,nt,3%
O=C(C[n+]1ccncc1Cl)c1ccc(F)cc1,nt,-25%,nt,nt,nt,1%
O=c1/c(=C/c2cn(-c3ccccc3)nc2-c2ccc(F)cc2)sc2nc3ccccc3n12,nt,nt,1%,nt,nt,nt
COc1ccc(N=Cc2c(O)n(-c3cccc(C)n3)c(=O)c3ccccc23)c(OC)c1,5%,-30%,-2%,17%,nt,2%
CCOC(=O)C1CCN(c2cc3c(cc2NC(=O)c2cc(OC)ccc2Br)n(C)c(=O)n3C)CC1,9%,12µM*,?,14%,0,16µM*
COc1ccc2c(c1)CCCN2S(=O)(=O)c1ccc(Cl)cc1,-3%,15µM*,?,-24%,9,23µM*
Cc1cccn2c(=O)c3cc(C(=O)NCc4ccco4)c(=N)n(CCOCCO)c3nc12,0%,?,?,-5%,-57*,-32%
Cc1ccn2c(Nc3ccccc3C)c(-c3ccc(N4CCOCC4)cc3)nc2c1,nt,?,nt,nt,nt,18µM*
C/C(=N/NC(=O)c1cnccn1)c1ccncc1,11%,-12%,?,-10%,-6,11%
Cc1c(C=O)c2ccccn2c1C(=O)c1ccc(Cl)c([N+](=O)[O-])c1,1%,16µM*,12%,0%,-13,?
Cn1c(=O)c(-c2ccc(F)cc2)nc2cnc(Nc3ccccc3)nc21,nt,-4%,nt,nt,nt,-1%

# Source: PubChem BioAssay
